What all share (test): DAPPL (digital affinity profiling via proximity ligation, sequencing); 10 mM Tris-HCl pH 7.5, 50 mM NaCl, 1 mM DTT, 4% glycerol, room temperature, 30 min; GST-TFs on glutathione beads, 16-mer random dsDNA library, 0.1% formaldehyde crosslink after washing; high values mean tight binding
Conditions in all cases: protein: recombinant; tags: N-terminal GST; dsDNA, one strand shown

Assay [1] has as its target T1, FLI1 (Homo sapiens, UniProt Q01543 1-452).
T1 sequence: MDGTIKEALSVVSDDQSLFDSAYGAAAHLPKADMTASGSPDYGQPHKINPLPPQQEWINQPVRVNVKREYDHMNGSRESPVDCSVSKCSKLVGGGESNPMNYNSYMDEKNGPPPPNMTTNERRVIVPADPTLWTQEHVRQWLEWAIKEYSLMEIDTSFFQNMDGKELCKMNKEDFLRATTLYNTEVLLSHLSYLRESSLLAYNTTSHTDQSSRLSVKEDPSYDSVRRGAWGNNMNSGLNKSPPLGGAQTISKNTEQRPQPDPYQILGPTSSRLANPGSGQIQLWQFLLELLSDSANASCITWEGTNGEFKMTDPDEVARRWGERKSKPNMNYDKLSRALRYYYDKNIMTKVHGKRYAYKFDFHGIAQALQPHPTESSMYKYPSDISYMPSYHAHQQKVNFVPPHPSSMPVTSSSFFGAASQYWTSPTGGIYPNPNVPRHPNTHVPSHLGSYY
In short, it runs like this: (§1)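 Beads coated with glutathione captured GST-fused human transcription factors that had been expressed in yeast, and the factors were then given DNA barcodes and pooled with a tag-only sample. The pools were incubated with 200 nmole of a random double-stranded 16-mer DNA library in Tris/NaCl/DTT/glycerol buffer for 30 min at room temperature, washed, crosslinked with 0.1% formaldehyde and proximity-ligated with BsaI/T4 ligase at 37 °C for 1 h. PCR amplification and Illumina NextSeq500 sequencing came last. Binding signal is each hexamer's read frequency for a factor divided by its frequency for the tag-only sample.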

In assay [2] the target is T2, ELK1 (Homo sapiens, UniProt P19419 1-428).
T2 sequence: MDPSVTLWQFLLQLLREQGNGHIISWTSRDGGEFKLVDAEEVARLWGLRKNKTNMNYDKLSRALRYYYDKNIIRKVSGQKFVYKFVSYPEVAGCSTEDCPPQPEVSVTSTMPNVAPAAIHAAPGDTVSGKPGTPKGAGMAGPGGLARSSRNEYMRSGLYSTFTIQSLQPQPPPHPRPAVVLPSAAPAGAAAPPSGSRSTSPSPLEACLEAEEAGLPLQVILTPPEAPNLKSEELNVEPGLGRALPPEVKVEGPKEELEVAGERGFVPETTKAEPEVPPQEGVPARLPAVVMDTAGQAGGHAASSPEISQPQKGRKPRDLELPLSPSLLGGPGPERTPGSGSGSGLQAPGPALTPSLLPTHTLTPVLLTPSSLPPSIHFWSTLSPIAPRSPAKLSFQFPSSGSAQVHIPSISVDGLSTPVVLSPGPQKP
In short, it runs like this:
as §1

Assay [3] has as its target T3, ERG (Homo sapiens, UniProt P11308 1-479).
T3 sequence: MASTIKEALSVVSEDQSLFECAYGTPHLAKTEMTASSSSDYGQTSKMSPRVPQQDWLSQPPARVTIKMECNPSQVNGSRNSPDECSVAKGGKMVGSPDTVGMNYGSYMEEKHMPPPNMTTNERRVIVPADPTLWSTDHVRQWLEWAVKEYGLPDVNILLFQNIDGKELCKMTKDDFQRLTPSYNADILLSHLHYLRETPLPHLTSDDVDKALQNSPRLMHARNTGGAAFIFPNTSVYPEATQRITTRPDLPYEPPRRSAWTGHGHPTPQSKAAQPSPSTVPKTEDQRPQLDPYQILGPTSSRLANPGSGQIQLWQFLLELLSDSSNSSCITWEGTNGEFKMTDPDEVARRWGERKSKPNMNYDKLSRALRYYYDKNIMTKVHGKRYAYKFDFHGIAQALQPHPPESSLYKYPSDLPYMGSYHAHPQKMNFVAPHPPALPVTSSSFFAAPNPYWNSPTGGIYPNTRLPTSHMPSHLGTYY
In short, it runs like this: as §1

The target of assay [4] is T4, EHF (Homo sapiens, UniProt Q9NZC4 1-300).
T4 sequence: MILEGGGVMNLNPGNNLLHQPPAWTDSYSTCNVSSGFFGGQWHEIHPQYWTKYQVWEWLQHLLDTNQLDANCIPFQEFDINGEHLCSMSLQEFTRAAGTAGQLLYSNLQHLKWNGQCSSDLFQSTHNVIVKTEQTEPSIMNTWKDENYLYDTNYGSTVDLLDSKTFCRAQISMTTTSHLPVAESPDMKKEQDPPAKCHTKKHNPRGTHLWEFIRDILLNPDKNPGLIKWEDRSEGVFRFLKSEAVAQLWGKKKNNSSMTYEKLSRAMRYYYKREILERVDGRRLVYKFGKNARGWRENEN
The procedure, abridged: as §1

Assay [5] deals with SPI1 (Homo sapiens, UniProt P17947 1-270). The procedure, abridged:
as §1

Assay [6] addresses SPIB (Homo sapiens, UniProt Q01892 1-262). In short, it runs like this:
as §1

Assay [7] addresses T5, ELK3 (Homo sapiens, UniProt P41970 1-407).
T5 sequence: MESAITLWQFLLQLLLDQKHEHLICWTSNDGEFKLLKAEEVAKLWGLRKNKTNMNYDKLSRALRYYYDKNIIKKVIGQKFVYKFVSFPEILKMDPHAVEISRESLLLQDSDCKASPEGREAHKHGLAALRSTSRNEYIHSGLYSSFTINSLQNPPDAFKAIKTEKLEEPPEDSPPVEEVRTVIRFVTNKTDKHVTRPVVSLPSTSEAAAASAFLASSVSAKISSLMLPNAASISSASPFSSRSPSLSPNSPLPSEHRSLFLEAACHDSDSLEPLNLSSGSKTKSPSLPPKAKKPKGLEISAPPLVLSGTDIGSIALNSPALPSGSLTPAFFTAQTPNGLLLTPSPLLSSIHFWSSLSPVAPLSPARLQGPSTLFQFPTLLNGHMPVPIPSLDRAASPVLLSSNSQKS
In short, it runs like this:
as §1

For assay [8], the target named is ETV5 (Homo sapiens, UniProt P41161 1-510). The procedure, abridged: as §1
For assay [9], the target named is T6, SPIC (Homo sapiens, UniProt Q8N5J4 1-248).
T6 sequence: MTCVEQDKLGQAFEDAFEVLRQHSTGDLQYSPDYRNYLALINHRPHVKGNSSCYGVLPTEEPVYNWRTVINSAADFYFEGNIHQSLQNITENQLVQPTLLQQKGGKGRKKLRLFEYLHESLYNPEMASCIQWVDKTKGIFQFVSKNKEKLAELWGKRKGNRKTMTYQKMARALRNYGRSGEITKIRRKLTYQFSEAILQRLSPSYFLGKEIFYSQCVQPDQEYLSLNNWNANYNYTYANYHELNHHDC
The procedure, abridged:
as §1

The target of assay [10] is ELF4 (Homo sapiens, UniProt Q99607 1-663). In short, it runs like this: as §1
The target in assay [11] is ETV1 (Homo sapiens, UniProt P50549 1-477). In short, it runs like this:
as §1

Assay [12] addresses T7, ETS2 (Homo sapiens, UniProt P15036 1-469).
T7 sequence: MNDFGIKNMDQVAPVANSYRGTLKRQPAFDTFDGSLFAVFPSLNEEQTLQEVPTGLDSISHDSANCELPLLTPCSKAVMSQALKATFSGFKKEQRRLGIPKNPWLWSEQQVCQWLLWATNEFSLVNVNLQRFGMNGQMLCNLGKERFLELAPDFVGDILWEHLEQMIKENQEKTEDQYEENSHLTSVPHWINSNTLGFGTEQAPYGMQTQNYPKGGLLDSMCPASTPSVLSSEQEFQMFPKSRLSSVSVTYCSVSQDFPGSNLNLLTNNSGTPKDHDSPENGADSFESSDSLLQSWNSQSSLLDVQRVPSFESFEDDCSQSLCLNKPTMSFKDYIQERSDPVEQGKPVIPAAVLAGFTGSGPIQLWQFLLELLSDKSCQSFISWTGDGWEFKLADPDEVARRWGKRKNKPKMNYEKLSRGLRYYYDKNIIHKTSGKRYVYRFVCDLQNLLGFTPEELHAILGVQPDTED
In short, it runs like this:
as §1

The target of assay [13] is T8, ELF5 (Homo sapiens, UniProt Q9UKW6-2 1-255).
T8 sequence: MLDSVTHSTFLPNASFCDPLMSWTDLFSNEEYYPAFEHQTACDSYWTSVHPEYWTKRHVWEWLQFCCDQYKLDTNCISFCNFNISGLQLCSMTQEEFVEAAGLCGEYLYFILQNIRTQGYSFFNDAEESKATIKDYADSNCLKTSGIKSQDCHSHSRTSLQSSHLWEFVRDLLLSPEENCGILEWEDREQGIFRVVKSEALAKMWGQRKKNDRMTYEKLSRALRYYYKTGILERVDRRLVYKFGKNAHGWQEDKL
The procedure, abridged: as §1

In assay [14] the target is T9, ETV3 (Homo sapiens, UniProt P41162-2 1-143).
T9 sequence: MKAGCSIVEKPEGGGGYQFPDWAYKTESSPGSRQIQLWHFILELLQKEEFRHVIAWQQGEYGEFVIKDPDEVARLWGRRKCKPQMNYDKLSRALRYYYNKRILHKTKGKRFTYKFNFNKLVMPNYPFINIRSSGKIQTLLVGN
In short, it runs like this:
as §1

For assay [15], the target named is ETV6 (Homo sapiens, UniProt P41212 1-452). The procedure, abridged:
as §1

SPIB, sequence (Q01892 whole entry): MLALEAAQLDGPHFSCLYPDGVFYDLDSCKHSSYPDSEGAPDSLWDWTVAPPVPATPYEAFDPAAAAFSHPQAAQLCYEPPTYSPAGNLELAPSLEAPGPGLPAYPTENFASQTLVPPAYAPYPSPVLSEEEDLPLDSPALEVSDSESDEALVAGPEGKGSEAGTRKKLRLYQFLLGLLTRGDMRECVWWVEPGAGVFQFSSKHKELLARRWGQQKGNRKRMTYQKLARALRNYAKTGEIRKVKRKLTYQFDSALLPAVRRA
ETV6, sequence (P41212 whole entry): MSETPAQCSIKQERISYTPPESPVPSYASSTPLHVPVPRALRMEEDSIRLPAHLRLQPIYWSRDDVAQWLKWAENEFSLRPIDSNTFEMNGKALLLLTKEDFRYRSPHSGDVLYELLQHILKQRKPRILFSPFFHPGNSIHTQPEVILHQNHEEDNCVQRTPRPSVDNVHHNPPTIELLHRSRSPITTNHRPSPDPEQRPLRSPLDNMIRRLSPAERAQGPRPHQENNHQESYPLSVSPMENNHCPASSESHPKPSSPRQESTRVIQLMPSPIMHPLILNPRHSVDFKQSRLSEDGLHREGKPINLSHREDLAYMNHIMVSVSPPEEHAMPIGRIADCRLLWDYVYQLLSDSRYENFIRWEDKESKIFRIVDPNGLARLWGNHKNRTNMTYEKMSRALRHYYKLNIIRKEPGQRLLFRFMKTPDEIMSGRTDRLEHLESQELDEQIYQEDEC
ETV1, sequence (P50549 whole entry): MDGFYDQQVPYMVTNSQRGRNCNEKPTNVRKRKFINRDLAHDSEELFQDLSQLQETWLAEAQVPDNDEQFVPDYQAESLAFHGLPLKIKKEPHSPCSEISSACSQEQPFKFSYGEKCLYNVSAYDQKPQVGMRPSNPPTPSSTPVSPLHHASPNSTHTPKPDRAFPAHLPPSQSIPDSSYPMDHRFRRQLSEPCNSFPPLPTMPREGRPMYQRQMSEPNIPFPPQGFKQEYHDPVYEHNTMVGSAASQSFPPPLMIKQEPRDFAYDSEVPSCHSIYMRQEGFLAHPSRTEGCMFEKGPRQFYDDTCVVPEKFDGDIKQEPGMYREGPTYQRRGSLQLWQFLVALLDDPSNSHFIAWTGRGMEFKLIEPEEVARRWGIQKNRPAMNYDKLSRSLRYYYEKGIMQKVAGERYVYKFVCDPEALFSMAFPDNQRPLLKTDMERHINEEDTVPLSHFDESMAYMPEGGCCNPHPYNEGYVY
ELF4, sequence (Q99607 whole entry): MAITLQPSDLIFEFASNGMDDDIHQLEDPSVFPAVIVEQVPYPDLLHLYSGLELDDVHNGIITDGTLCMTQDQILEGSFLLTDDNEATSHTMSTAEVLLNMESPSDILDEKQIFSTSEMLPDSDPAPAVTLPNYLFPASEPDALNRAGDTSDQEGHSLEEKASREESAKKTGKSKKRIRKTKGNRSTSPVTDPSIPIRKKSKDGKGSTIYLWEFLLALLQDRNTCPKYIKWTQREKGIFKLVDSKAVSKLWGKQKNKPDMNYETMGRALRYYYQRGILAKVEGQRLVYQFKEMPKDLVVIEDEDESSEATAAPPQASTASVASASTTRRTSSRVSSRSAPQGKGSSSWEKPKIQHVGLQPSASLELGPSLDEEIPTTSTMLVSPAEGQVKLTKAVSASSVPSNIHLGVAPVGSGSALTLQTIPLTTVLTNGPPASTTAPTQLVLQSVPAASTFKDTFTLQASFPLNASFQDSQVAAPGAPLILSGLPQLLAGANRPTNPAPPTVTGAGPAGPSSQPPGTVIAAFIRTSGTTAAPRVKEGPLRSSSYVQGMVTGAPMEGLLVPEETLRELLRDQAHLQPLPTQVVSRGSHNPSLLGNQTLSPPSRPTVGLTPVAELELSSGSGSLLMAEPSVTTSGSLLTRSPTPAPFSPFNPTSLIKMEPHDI
ETV5, sequence (P41161 whole entry): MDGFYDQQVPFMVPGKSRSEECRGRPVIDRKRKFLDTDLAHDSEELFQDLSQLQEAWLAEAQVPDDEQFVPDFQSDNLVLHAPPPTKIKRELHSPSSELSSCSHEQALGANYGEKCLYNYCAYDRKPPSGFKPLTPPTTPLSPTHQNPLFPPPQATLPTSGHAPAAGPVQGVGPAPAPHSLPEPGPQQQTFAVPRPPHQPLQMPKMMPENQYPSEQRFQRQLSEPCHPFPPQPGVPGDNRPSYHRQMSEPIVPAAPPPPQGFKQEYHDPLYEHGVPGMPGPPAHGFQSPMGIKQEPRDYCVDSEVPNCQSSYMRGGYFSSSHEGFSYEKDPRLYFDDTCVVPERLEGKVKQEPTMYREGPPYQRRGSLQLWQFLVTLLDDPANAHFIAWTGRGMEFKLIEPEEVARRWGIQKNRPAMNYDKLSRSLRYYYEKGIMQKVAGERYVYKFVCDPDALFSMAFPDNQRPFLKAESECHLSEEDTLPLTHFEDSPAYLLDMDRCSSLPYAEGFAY

As to AGGAAC, the binding signal in assay [1] is 1.03 fold enrichment (6-mer frequency, TF over GST control); in assay [2] it was 1.08 fold enrichment (6-mer frequency, TF over GST control); in assay [3], 1.05 fold enrichment (6-mer frequency, TF over GST control); in assay [4], 1.06 fold enrichment (6-mer frequency, TF over GST control); in assay [5], 1.45 fold enrichment (6-mer frequency, TF over GST control); in [6], 1.11 fold enrichment (6-mer frequency, TF over GST control). In addition, the binding signal is 1 fold enrichment (6-mer frequency, TF over GST control) in assay [7]; 1.1 fold enrichment (6-mer frequency, TF over GST control) in assay [8]; 1.23 fold enrichment (6-mer frequency, TF over GST control) in assay [9]; 1 fold enrichment (6-mer frequency, TF over GST control) in [10]; 1.04 fold enrichment (6-mer frequency, TF over GST control) in assay [11]; 1.08 fold enrichment (6-mer frequency, TF over GST control) in assay [12]. For the same sequence, the binding signal in assay [13] is 1.28 fold enrichment (6-mer frequency, TF over GST control); in assay [14], 1.05 fold enrichment (6-mer frequency, TF over GST control); in [15], 1.04 fold enrichment (6-mer frequency, TF over GST control).

The values above are taken from article PMC7862700, “An all-to-all approach to the identification of sequence-specific readers for epigenetic DNA modifications on cytosine”.
